# Screening data: PubChem, National Center for Advancing Translational Sciences (NCATS)
# The sample as a whole holds a higher share of hits than the screen did.
# HT1080-NT tox – qHTS for induction of synthetic lethality in tumor cells producing 2HG: qHTS for the HT-1080-NT fibrosarcoma cell line; Potency, µM (series often up to 46.1 µM), without a hit: top-dose activity, negative = less viability, most hits filed as cytotoxic; AID 686970, 2013; 360,000 tested, 1.6% active; HT-1080-NT fibrosarcoma viability, CellTiter-Glo ATP luminescence, 48 h;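 also: NT is the 2HG producing partner of a matched IDH1 knockdown line; potency is read from the fitted curve at half-maximal effect; 0% = DMSO-treated cells and -100% = media-only wells without cells; nearly all actives have a fitted effect of over 55% in size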
#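 Viability of the 2HG-overproducing fibrosarcoma line after 48 hours of compound exposure at 37 degrees C was determined by luminescence with CellTiter-Glo, and concentration-effect curves were then fitted and categorized.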
# TDP1 cell CPT – qHTS for Inhibitors of human tyrosyl-DNA phosphodiesterase 1 (TDP1): qHTS in cells in presence of CPT. chicken DT40 Tdp1-/-;hTDP1 cells + 20 nM CPT, ATP luminescence, 48 h. Potency, µM (doses to about 46.2 µM), inactives show at the top dose activity change, negative = growth inhibition, most hits filed as inhibitors. 420,000 tested, 12% active. AID 686979, 2013; also: potency is read from the fitted curve at half-maximal effect; nearly all actives have a fitted effect of over 55% in size
#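 Chicken DT40 Tdp1-/- cells complemented with human TDP1, 400 cells/well, exposed to compounds plus 20 nM camptothecin for at least 48 h at 37 C; viability read as ATP content by CellTiter-Glo luminescence.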
# TDP1 cell noCPT – qHTS for Inhibitors of human tyrosyl-DNA phosphodiesterase 1 (TDP1): qHTS in cells in absence of CPT; DT40 Tdp1-/- hTDP1 cells, no CPT, ATP luminescence, 48 h; Potency, µM (titrated, usually from 46.2 µM), without a hit: top-dose activity change, negative = growth inhibition, most hits filed as inhibitors; 420,000 tested, 15% active; also: potency is read from the fitted curve at half-maximal effect; nearly all actives have a fitted effect of over 55% in size
#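 Chicken DT40 Tdp1-/- cells stably complemented with human TDP1 were seeded at 400 cells/well with DMSO in place of 20 nM camptothecin. After compound pinning, cells grew at least 48 hr at 37 °C; viability read by CellTiter-Glo luminescence.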
# HT1080 IDH1KD tx – qHTS for induction of synthetic lethality in tumor cells producing 2HG: qHTS for the HT-1080-IDH1KD cell line. Potency, µM (titrated, usually from 46.1 µM), for the others: at the top dose activity, negative = toxicity, usual class: cytotoxic. 360,000 tested, 2% active. HT-1080 IDH1 knockdown viability, ATP luminescence, 48 h. AID 686971, 2013;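 also: potency is read from the fitted curve at half-maximal effect; 0% = DMSO wells and -100% = cell-free medium wells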
#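 Cytotoxicity counter-line: IDH1KD HT-1080, 48 h, CellTiter-Glo. Curves classed by r2, magnitude and activity.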
# ALOX12 inh – Primary qHTS assay for inhibitors of human arachidonate 12S-lipoxygenase (ALOX12): Round 2. purified 12hLO, xylenol orange hydroperoxide absorbance. 580,000 tested, 1.1% active. Polyunsaturated fatty acid lipoxygenase ALOX12 (Homo sapiens), P18054. Potency, µM (highest dose often 108 µM), without a hit: at the top dose activity change, negative = inhibition, hits mostly inhibitors. AID 1671190, 2021; also: potency is read from the fitted curve at half-maximal effect
# Target sequence (P18054 whole entry, looked up): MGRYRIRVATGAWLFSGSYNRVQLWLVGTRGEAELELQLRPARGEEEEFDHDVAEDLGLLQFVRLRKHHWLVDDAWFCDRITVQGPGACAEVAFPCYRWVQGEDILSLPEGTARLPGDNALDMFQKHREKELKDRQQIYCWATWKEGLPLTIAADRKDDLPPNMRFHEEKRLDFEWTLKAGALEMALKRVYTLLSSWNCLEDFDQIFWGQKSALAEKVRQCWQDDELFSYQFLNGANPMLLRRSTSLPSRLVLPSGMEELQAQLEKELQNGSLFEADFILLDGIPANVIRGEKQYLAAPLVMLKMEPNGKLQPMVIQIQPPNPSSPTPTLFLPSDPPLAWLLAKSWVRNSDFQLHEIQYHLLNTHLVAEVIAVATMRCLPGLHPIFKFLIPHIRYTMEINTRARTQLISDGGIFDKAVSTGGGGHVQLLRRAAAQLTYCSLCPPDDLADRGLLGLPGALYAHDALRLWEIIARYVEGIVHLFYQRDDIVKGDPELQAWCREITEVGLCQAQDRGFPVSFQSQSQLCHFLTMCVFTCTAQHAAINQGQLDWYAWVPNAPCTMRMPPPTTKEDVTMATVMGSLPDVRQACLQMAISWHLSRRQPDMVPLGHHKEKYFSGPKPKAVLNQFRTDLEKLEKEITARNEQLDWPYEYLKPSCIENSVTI
#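 Purified human 12hLO at 150 nM in 25 mM Hepes, 0.01% Triton X-100, pH 7.0, preincubated 15 min at room temperature with compound. Reaction started with 40 uM arachidonic acid, 30 min at room temperature. Hydroperoxide measured by Fe-xylenol orange, 573/405 nm absorbance ratio.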
# IL1B secr inh – qHTS for Inhibitors of Inflammasome Signaling: IL-1-beta AlphaLISA Primary Screen; AID 743279, 2014; THP-1 LPS/ATP IL-1B secretion, AlphaLISA, 16 h; hits give low values; 360,000 tested, 4.7% active; activity change, % at 57.5 µM; in the data active = activity change below about -50%; inconclusive = mostly about -30% to -49%
#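 THP-1 cells pretreated 1 hr with compounds (up to 57.5 uM final), then stimulated with LPS (250 ng/mL final) plus ATP (1.25 mM final); secreted IL-1B measured by AlphaLISA after 16 hr, decreased signal indicating inhibition.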
# The depositor's hits bear a star; u = inconclusive; x = not tested or not shown. Unless noted, calls follow the shape of the dose curve; as a rule, active = well fitted curve in the direction sought with a large enough effect; inconclusive = small, poorly fitted or top-dose-only effect, or another doubt; inactive = no such curve, though single readings can be large; an effect the other way counts as inactive or inconclusive. Unless noted, % is scaled to controls: 0 for no effect and ±100 for the full control effect.
SMILES,HT1080-NT tox,TDP1 cell CPT,TDP1 cell noCPT,HT1080 IDH1KD tx,ALOX12 inh,IL1B secr inh
COc1ccc2nc(C)cc(N/N=C/c3ccc(F)cc3)c2c1,2.9µM*,1µM*,0.92µM*,4.6µM*,u,-99*
COc1ccc(/C=C(/C#N)C(=O)OCc2c(Cl)cccc2Cl)cc1,x,x,x,x,50%,x
COC(=O)C1=C(C)N(Cc2ccc(C(F)(F)F)cc2)C(=NCc2ccc(OC)cc2)NC1c1cccc(Cl)c1 (stereo unspecified),x,x,x,x,-30%,x
CCOc1cc(CNCc2ccco2)ccc1OC,x,x,x,x,-15%,x
Cn1nccc1C(=O)N1CCCC1C(=O)Nc1cccc(-n2cccn2)c1 (stereo unspecified),x,x,x,x,86%,x
Cn1nc(C(=O)OCC(=O)NC2CC2)c2ccccc2c1=O,x,x,x,x,-2%,x
CS(=O)(=O)N(CC(=O)Nc1ccc(F)c(F)c1)c1cccc([N+](=O)[O-])c1,5%,1%,14%,0%,6%,u
O=C(O)CNC(=O)C1CCCN1C(=O)CNC(=O)OCc1ccccc1 (stereo unspecified),10%,18%,2%,24%,0%,-3
CCOC(=O)c1ccc(N2CCN(c3ccccc3F)CC2)c(NC(=O)Nc2ccccc2)c1,1%,16µM*,16µM*,-1%,-15%,23
CCc1nc(-c2c3n(c(=O)n(CC(=O)Nc4cccc(F)c4)c2=O)CCCCC3)no1,x,x,x,x,26%,x
NC(=O)COc1ccc(-n2cnnn2)cc1,4%,-2%,5%,1%,-7%,-3
CCc1c(C)nc2ncnn2c1NCCc1ccc(Cl)cc1,-29%,16µM*,9.2µM*,-14%,-7%,-20
COc1ccc(-c2nn3c(COc4ccccc4)nnc3s2)cc1OC,-5%,2%,-10%,-15%,0%,-5
O=c1c2ccccc2nc(SCc2ccc(F)cc2Cl)n1CCCN1CCOCC1,22%,u,16µM*,-2%,-15%,-22
O=C(NCc1ccccc1Cl)c1ccc2c(c1)N(Cc1ccccc1)CCS2,x,13µM*,18µM*,x,u,x
Cc1ccc(CNC(=O)Cc2ccc(Br)cc2)cc1,23µM*,9.2µM*,7.3µM*,8.2µM*,22%,31
O=C(Cc1ccccc1F)Nc1nc(-c2ccc(F)c(F)c2)cs1,u,5.2µM*,2.1µM*,u,u,-90*
COc1ccc(CC(=O)N2CCC3(CC2)CC(O)CCO3)cc1 (stereo unspecified),x,x,x,x,20%,x
CS(=O)(=O)NC1CCN(C(=O)c2cnc3ccccc3n2)CC1,x,x,x,x,-1%,x
COc1ccccc1N1CCN(C(=O)C2CCC(Cn3c(=S)[nH]c4ccccc4c3=O)CC2)CC1 (stereo unspecified),-5%,23µM*,u,-14%,-10%,30
O=C(CCCCCCC(=O)c1ccc(F)cc1)c1ccc(F)cc1,x,x,x,x,-4%,x
COc1ccc(N2CC(NC(=O)c3c(F)cccc3F)CC2=O)cc1 (stereo unspecified),x,x,x,x,0%,x
Cc1ccc(OCc2cc(C(=O)N(C)CCc3nc4ccccc4[nH]3)no2)cc1C,u,15µM*,21µM*,-10%,7%,9
